Compound activity as filed in PubChem.
Rows were chosen to be rich in hits. Some 2.4% of all compounds tested hit in one or more screens of this group.
Pol beta inh – qHTS Assay for Inhibitors of DNA Polymerase Beta; hit rate 1.3% among 340,000; P06746; Potency, µM (doses to about 114 µM), inactives show top-dose activity change, negative = inhibition, actives largely listed as inhibitors; Pol beta primer extension/strand displacement, fluorescence kinetic; further: on the % scale 0 is the no-effect control and ±100 the full control effect
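Values derive from four-parameter Hill fits of normalized kinetic data: reads at 0 and 10 min following addition of 50 nM substrate to 10 nM Pol beta preincubated 15 min with compound.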
Pol eta inh-1 – qHTS for Inhibitors of Polymerase Eta; recombinant Pol eta, fluorescent DNA replication assay; Potency, µM (doses to about 114 µM), without a hit: at the highest dose activity change, negative = inhibition, usual class: inhibitors; hit rate 1.2% among 390,000; further: on the % scale 0 is the no-effect control and ±100 the full control effect
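Pol eta at 10 nM preincubated with compounds 15 min at room temperature; reaction started with fluorescent substrate (50 nM final) and read kinetically at 0 and 10 min.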
Pol iota inh – qHTS for Inhibitors of Polymerase Iota. AID 588590, 2011. Potency, µM (doses to about 115 µM), for the others: at the top dose activity, negative = inhibition, actives largely listed as inhibitors. Pol iota fluorescent replication assay, 10 min. hit rate 1% among 390,000
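Fluorescent replication assay read twice, at 0 min and 10 min after adding 50 nM (final) substrate. Enzyme (10 nM) and compounds were first incubated 15 min at room temperature; enzyme-free buffer wells were negative controls.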
Pol kappa inh-1 – qHTS for Inhibitors of Polymerase Kappa | AID 588579, 2011 | hit rate 0.53% among 400,000 | purified Pol kappa, fluorescent DNA synthesis assay, 10 min | Potency, µM (series often up to 107 µM), for the others: at the highest dose activity, negative = inhibition, actives largely listed as inhibitors; further: on the % scale 0 is the no-effect control and ±100 the full control effect
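Readout: fluorescence, taken kinetically at 0 and 10 min. Conditions: 10 nM Pol kappa, 15 min RT compound preincubation, 50 nM substrate final. Controls: enzyme-free buffer wells.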
FEN1 inh-1 – qHTS Assay for the Inhibitors of Human Flap endonuclease 1 (FEN1); P39748; Recombinant FEN1 flap cleavage, fluorescence, 15 min; Potency, µM (titrated, usually from 114 µM), for the others: at the top dose activity change, negative = inhibition, actives largely listed as inhibitors; hit rate 0.35% among 390,000; AID 588795, 2011; further: on the % scale 0 is the no-effect control and ±100 the full control effect; nearly all actives have a fitted effect of over 65% in size
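In this screen, 50 nM flap DNA substrate was added to 10 nM FEN1 pretreated with compound for 15 min at room temperature; cleavage was followed with reads at 0 and 15 min, and Hill fitting gave concentration–response parameters.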
WRN helicase inh-1 – qHTS for Inhibitors of WRN Helicase | Bifunctional 3'-5' exonuclease/ATP-dependent helicase WRN (Homo sapiens), Q14191 | WRN helicase unwinding, fluorescent forked duplex, kinetic | Potency, µM (doses to about 114 µM), without a hit: top-dose activity change, negative = inhibition, actives largely listed as inhibitors | hit rate 0.46% among 360,000; further: on the % scale 0 is the no-effect control and ±100 the full control effect; nearly all actives have a fitted effect of over 55% in size
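Enzyme (20 nM final) and test compound sit together 15 min at room temperature before substrate addition. Substrate is a single-forked duplex oligonucleotide (100 nM) labelled with fluorophore and quencher, with 2 mM ATP; helicase unwinding raises red fluorescence, read kinetically.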
TbPGK inh – qHTS for inhibitors of Phosphogylcerate Kinase: Hit Validation Screen; shares compounds with Pol kappa inh-1; TbPGK coupled GAPDH assay, Kinase-Glo luminescence; Potency, µM (doses to about 57.5 µM), for the others: top-dose activity change, negative = inhibition, most hits filed as inhibitors; hit rate 79% among 500; further: on the % scale 0 is the no-effect control and ±100 the full control effect; nearly all actives have a fitted effect of over 65% in size
Target sequence (P07378 whole entry, looked up): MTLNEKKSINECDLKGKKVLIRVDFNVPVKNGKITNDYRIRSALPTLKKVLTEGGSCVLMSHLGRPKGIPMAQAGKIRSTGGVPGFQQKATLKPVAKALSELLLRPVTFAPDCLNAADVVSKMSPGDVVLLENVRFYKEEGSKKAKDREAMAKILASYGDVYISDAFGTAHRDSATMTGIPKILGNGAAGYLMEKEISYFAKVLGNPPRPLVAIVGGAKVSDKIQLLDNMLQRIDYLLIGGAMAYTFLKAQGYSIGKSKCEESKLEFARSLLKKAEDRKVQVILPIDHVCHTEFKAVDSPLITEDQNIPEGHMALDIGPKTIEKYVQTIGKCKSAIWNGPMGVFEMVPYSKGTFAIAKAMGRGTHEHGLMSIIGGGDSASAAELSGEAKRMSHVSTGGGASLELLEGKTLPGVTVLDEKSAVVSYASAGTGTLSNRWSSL
Pol iota confirm – qHTS for Inhibitors of Polymerase Iota: Confirmatory Assay for Cherry-picked Compounds; shares compounds with Pol kappa inh-1; Pol iota primer extension, TAMRA/BHQ fluorescence; Potency, µM, hits mostly inhibitors; hit rate 77% among 1,500; AID 720496, 2013
Pol kappa inh-2 – qHTS for Inhibitors of Polymerase Kappa: Confirmatory Assay for Cherry-picked Compounds; Potency, µM, most hits filed as inhibitors; shares compounds with Pol eta inh-1; hit rate 76% among 920; purified Pol-kappa, fluorescent strand-displacement substrate; AID 720501, 2013
Pol eta inh-2 – qHTS for Inhibitors of Polymerase Eta: Confirmatory Assay for Cherry-picked Compounds; Pol eta primer extension, TAMRA/BHQ fluorescence, 10 min; AID 720502, 2013; shares compounds with Pol eta inh-1; hit rate 64% among 2,600; Potency, µM, most hits filed as inhibitors
FEN1 inh-2 – qHTS Assay for the Inhibitors of FEN1: Confirmatory Assay for Cherry-picked Compounds; shares compounds with FEN1 inh-1; FEN1 flap cleavage, TAMRA/BHQ2 fluorogenic DNA substrate; Potency, µM, actives largely listed as inhibitors; hit rate 79% among 880; AID 720498, 2013; further: nearly all actives have a fitted effect of over 60% in size
WRN helicase inh-2 – qHTS for Inhibitors of WRN Helicase: Confirmatory Assay for Cherry-picked Compounds | Potency, µM (doses to about 57.1 µM), inactives show at the highest dose activity, negative = inhibition, hits mostly inhibitors | hit rate 63% among 610 | shares compounds with WRN helicase inh-1 | AID 720497, 2013 | WRN helicase DNA unwinding, fluorescence kinetic; further: nearly all actives have a fitted effect of over 65% in size
TO displacement – qHTS for Inhibitors of WRN Helicase: Thiazole Orange DNA Binding Counterscreen | shares compounds with WRN helicase inh-1 | thiazole orange DNA binding displacement, fluorescence | Potency, µM (titrated, usually from 57.1 µM), for inactives: at the highest dose activity change, negative = inhibition, most hits filed as inhibitors | hit rate 10% among 610;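 further: drop in dye fluorescence marks compound binding to DNA; on the % scale 0 is the no-effect control and ±100 the full control effect; nearly all actives have a fitted effect of over 60% in size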
BLM counter – qHTS for Inhibitors of WRN Helicase: BLM Helicase Counterscreen for WRN Inhibitors; shares compounds with WRN helicase inh-1; Recombinant BLM helicase DNA unwinding, red fluorescence; Potency, µM (top dose mostly 57.1 µM), inactives show top-dose activity change, negative = inhibition, most hits filed as inhibitors; hit rate 60% among 610; further: nearly all actives have a fitted effect of over 60% in size
* marks the source's active call; other numbers are inactive results; u = inconclusive; x = no result given; [ ] = dose if it differs, or a comment. The call rests on the fitted dose curve; in most records, active means well fitted curve in the direction sought with a large enough effect; inconclusive means small, poorly fitted or top-dose-only effect, or another doubt; inactive means no such curve, though single readings can be large; an effect the other way counts as inactive or inconclusive. Potency means the concentration at half of the fitted maximal effect.

SMILES	Pol beta inh	Pol eta inh-1	Pol iota inh	Pol kappa inh-1	FEN1 inh-1	WRN helicase inh-1	Pol iota confirm	Pol kappa inh-2	Pol eta inh-2	FEN1 inh-2	WRN helicase inh-2	TO displacement	BLM counter	others
COc1ccc(OCCN(C)CC(=O)Nc2ccccc2SC)cc1	35.8%	-16.8%	73.9%	-14.8%	-2.7%	-5.0%	x	x	x	x	x	x	x
CC(=O)Nc1ccc2nc3c(=O)[nH]c(=O)[nH]c3nc2c1	28.2µM*	x	8.91µM*	28.2µM*	28.2µM*	x	11.9*	2.38*	16.9*	37.9*	3.83µM*	29.4%	1.36µM*
CCOc1ccc(-c2nc(SCC(=O)Nc3ccc(C)c(C)c3)n3[nH]c(=O)cc3n2)cc1	3.16µM*	50.1µM*	u	-25.7%	u	x	26.7*	x	84.9*	x	15.2µM*	8.9%	3.04µM*	TbPGK inh=16.3µM*
CN(Cc1cnc2nc(N)nc(N)c2n1)c1ccc(C(=O)N[C@H](CCC(=O)O)C(=O)O)cc1	x	x	x	-4.2%[12 µM]	x	x	x	x	x	x	x	x	x
O=c1c(O)c(-c2ccc(O)c(O)c2)oc2cc(O)ccc12	x	1.58µM*	2.51µM*	2.82µM*	u	2.38µM*	6.7*	8.44*	7.57*	x	1.52µM*	-11.0%	0.857µM*
CCOc1ccc(/C=C2\SC(=S)N(N3C(=O)C4CC4C3=O)C2=O)cc1 (stereo unspecified)	0.2%	-15.0%	23.8%	-12.1%	-0.1%	-0.1%[57.1 µM]	x	x	x	x	x	x	x
COc1cc(/C=N/NC(=O)c2cc(C3CC3)[nH]n2)ccc1O	2.4%	-12.8%	-1.3%	7.6%	-2.5%	-1.0%	x	x	x	x	x	x	x
Cc1ccc(N=Nc2ccc(N)cc2C)c(S(N)(=O)=O)c1	u	u	94.4%	0.3%	-3.8%	-5.7%	x	x	x	x	x	x	x
COc1cc(-c2nnc(SCc3cc(=O)oc4cc(O)c(O)cc34)o2)cc(OC)c1OC	0.891µM*	0.708µM*	1.12µM*	1.12µM*	39.8µM*	10µM*	2.38*	x	1.07*	37.9*	2.41µM*	19.2µM*	0.961µM*	TbPGK inh=0.919µM*
NC1=NC(=O)/C(=C/c2ccc(-c3ccc(S(N)(=O)=O)cc3)o2)S1	u	22.4µM*	44.7µM*	79.4µM*	u	35.5µM*	33.6*	21.2*	53.6*	x	19.2µM*	70.4%	10.8µM*
CCc1ccc(N=C2NC(=O)/C(=C/c3cc(Br)c(OCC(=O)O)c(OC)c3)S2)cc1	15.8µM*	35.5µM*	39.8µM*	u	50.1µM*	u	67*	47.4*	84.9*	75.7*	21.5µM*	-3.8%	24.1µM*
O=C(c1ccc(=O)oc1)N1CCCc2ccccc21	-100.9%	3.55µM*	12.6µM*	20µM*	56.2µM*	u	42.3*	x	30.1*	x	21.5µM*	-8.8%	24.1µM*
CC(=C/C(=O)O)/C=C/c1ccc(Cl)o1	12.6µM*	1.12µM*	7.94µM*	25.1µM*	-9.3%	u	21.2*	x	8.49*	x	6.07µM*	-7.0%	3.04µM*	TbPGK inh=14.6µM*
O=C(/C=C/c1ccc2c(c1)OCO2)c1ccc(O)cc1O	x	-24.6%	u	-2.0%	1.2%	-11.1%	x	x	x	x	x	x	x
Cc1ccc2c(c1)c1c(c(=O)n(-c3cccc(Cl)c3)c(=O)n1C)n2C	-7.1%	2.0%	19.8%	5.0%	-0.4%	x	x	x	x	x	x	x	x
COc1cc(C2CC(=O)c3c(O)cc(O)cc3O2)ccc1O (stereo unspecified)	u	-23.6%	24.0%	10.5%	-6.9%	3.4%	x	x	x	x	x	x	x
O=c1c(-c2ccc([N+](=O)[O-])cc2)coc2c(O)c(O)ccc12	u	3.16µM*	8.91µM*	7.08µM*	u	22.4µM*	x	x	8.49*	x	4.82µM*	-11.0%	4.29µM*	TbPGK inh=2.59µM*
O=C(O)C1NCc2[nH]cnc2C1c1ccccc1 (stereo unspecified)	x	x	x	x	x	x	59.7*	x	u	x	-27.0%	-2.7%	u
Cc1cc[n+](-c2[nH]c(=O)sc2/C=N/N=C(\[O-])c2ccncc2)cc1C	3.6%	0.3%	1.1%	-5.3%	u	2.1%	x	x	x	x	x	x	x
